Out of some 320,000 compounds screened, about 1,100 (0.34%) were called active.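 How the source made its calls: active means GFP response vs DMSO above a set limit, about the screen mean plus 3 SD (cut at about 150% in these data); inconclusive means under 70 cell events counted for the yeast strain; inactive means the rest.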 The list comes from a sample in which actives are over-represented; it also holds similar structures and randomly drawn compounds.
Assay: TOR pathway LAP4-GFP level changes – S. cerevisiae, multiplex flow cytometry, MLPCN library, primary screen (AID 2023)
Conditions: 3 h, at 10 µM, stronger effect = higher value, median GFP as percent of DMSO wells

GFP response vs DMSO, active:
Cc1ccc(C2CCN(C(=S)Nc3cccc(Cl)c3)C2)cc1 (stereo not drawn) 158%
CC(C)[C@@H]1COC(c2cccc(C3=N[C@H](C(C)C)CO3)c2)=N1 163%
O=C1Oc2ccccc2C(=O)/C1=C/c1ccccc1O 208%
Fc1ccc(/C=N/Nc2nc(-c3cccnc3)nc3ccccc23)cc1 165%
COc1ccc(CN2CN(C(C)C)CSC2=S)cc1 162%
O=C(/C=C/Sc1ncn[nH]1)c1ccc(Cl)cc1 219%
CCc1ccc2c(c1)C1(NN=C(c3ccccc3)S1)C(=O)N2 (stereo not drawn) 169%
CN(C)c1nc(=Nc2cccc(Cl)c2)ss1 191%
O=C(Nc1ccccc1C(F)(F)F)c1cc(-c2ccc(O)cc2)on1 151%
O=C(/C=C/c1ccc(Cl)c([N+](=O)[O-])c1)c1cccnc1 236%
COc1cccc(/C=N/Nc2ncc(C(F)(F)F)cc2Cl)c1O 184%
Clc1cccc(CN2COc3c(cc(Cl)c4cccnc34)C2)c1 182%
Cc1ccc(Oc2nc(-c3ccccn3)nc3ccccc23)cc1 151%
Cc1cc2ccccc2n1CCC(=O)O 154%
Nc1ccccc1SC(C[N+](=O)[O-])c1ccccc1 (stereo not drawn) 209%
Oc1c(Cl)cc(Cl)c(Cl)c1Cc1c(O)c(Cl)cc(Cl)c1Cl 174%
Cc1cc(O)c(C(=O)/C=C/c2c(F)c(F)c(F)c(F)c2F)c(=O)o1 152%
NC(N)=N/N=C/c1ccc(OCc2ccc(Cl)cc2Cl)cc1 160%

GFP response vs DMSO, inactive:
Oc1ccc(Br)cc1C=Nc1ccc2[nH]ncc2c1 93.5%
CCn1c(SCC(=O)Nc2ccc(OC)c(OC)c2)nnc1-c1c[nH]c2ccccc12 98.2%
CN1CCCc2cc(C#N)c(=O)[nH]c21 105%
CCn1c(=S)[nH]c2cc(S(=O)(=O)N3CCOCC3)ccc21 89.3%
COc1ccc(-n2c(C)cc(C(=O)CN3C(=O)NC4(CCc5ccccc54)C3=O)c2C)cc1 (stereo not drawn) 96.4%
CCOCc1c(C(=O)N2CCN(Cc3ccc(Br)s3)CC2)oc2ccccc12 102%
Cc1ccc(C(=O)NCC(=O)NC2CC2)cc1 97.3%
Cc1ccc(C(=O)CSc2ccccc2C(=O)O)cc1 104%
O=C(CC1SC(=Nc2ccccc2F)N(CCN2CCOCC2)C1=O)Nc1ccc(F)cc1F (stereo not drawn) 126%
O=C(Nc1cc(Cl)cc(Cl)c1)C(NCCCO)c1ccccc1 (stereo not drawn) 99.3%
Cc1ccc(C(=O)Nc2ccn(C)n2)cc1 101%
CC(=O)Nc1ccc(Nc2nc3c(S(=O)(=O)c4ccc(C)c(C)c4)nnn3c3ccccc23)cc1 89.9%
Cc1noc(C)c1S(=O)(=O)N(C)Cc1ccccc1 91.9%
Cc1cc(=O)n2nc(N3CCCC(C(=O)NCc4ccc(Cl)cc4)C3)sc2n1 (stereo not drawn) 92.3%
CC(C)=CCC/C(C)=C/C(=O)O 105%
O=C(CCC1CCN(C(=O)c2cccc(Cl)c2F)CC1)Nc1ccccc1 106%
COc1ccc(CN2CN(C3CCCC3)CSC2=S)cc1 98.2%
COc1cccc(CCNC(=O)COc2cccc3c2OC(C)(C)C3)c1 113%
Cc1cccc(N)c1SC1CCCCC1O (stereo not drawn) 92.2%
Cc1cccc(NC(=S)N2CCCC(c3nc4ccccc4[nH]3)C2)c1 (stereo not drawn) 93.9%
CC(C)(C)Nc1nc(-c2ccccn2)nc2ccccc12 90.7%
CC(=O)NCCC(=O)Nc1cc(S(=O)(=O)N2CCCCC2)ccc1Oc1cccc(C)c1 87.1%
C/C(N)=C(\C#N)C(=O)NCCc1ccccn1 87.1%
CCc1ccc(S(=O)(=O)N/N=C\c2ccc([N+](=O)[O-])o2)cc1 87.6%
COc1cccc(C(=O)Nc2nc3ccc(S(C)(=O)=O)cc3s2)c1 103%
COc1ccc(Cl)cc1NC(=O)CN(C)C(=O)CCCc1c[nH]c2ccccc12 99.5%
CCOc1ccc(CCNC(=O)CN2C(=O)NC3(CCc4ccccc43)C2=O)cc1OCC (stereo not drawn) 98.4%
O=C(CSc1ncnc2sccc12)N1CCN(C(=O)c2cccs2)CC1 107%
Cc1ccc(NC(=O)N2CCSc3ccccc32)cc1 96.8%
CCc1noc(C)c1C(=O)N1CCCSC1=Nc1ccccc1OC 101%
C#CCOCCOCCOCCNc1nc(N2CCN(C(=O)CCCCCCCCCCNC(=O)[C@H]([C@@H](C)CC)n3cc(CCCCN=C(N)N)nn3)CC2)nc(N2CCN(C(=O)CCCCCCCCCCNC(=O)[C@H](CO)n3cc(CCCSC)nn3)CC2)n1 135%
O=C(c1cccc(Cl)c1)N1CCN(Cc2ccccc2)CC1 101%
COc1ccccc1CNC(=O)CN1CCC(n2cnc3cc(F)ccc32)CC1 97.5%
CC(C)C(=O)Nc1c2c(nn1-c1ccccc1)CSC2 104%
O=[N+]([O-])c1ccc(S(=O)(=O)Nc2cccc(-c3ccc(N4CCCC4)nn3)c2)cc1 100%
O=C(NC1CCCCC1)c1ccc(-c2ccc(Cl)cc2)o1 118%
COC(=O)c1ccc(-c2noc(CN(Cc3ccccn3)CC3CCCO3)n2)cc1 (stereo not drawn) 98.4%
O=C(Nc1cccnc1)c1ccc(Cl)c([N+](=O)[O-])c1 119%
COC(=O)c1ccc(N2CCOCC2)c(NC(=O)c2ccc(Br)o2)c1 84.3%
COc1cc(/C=C/C(=O)O)cc(S(=O)(=O)Nc2ccccc2C(=O)NCCc2ccccc2)c1OC 96%
O=C(/C=C/c1ccc(Cl)cc1Cl)c1cccnc1 99.4%
CCCCC(=O)Nc1ccc2c(c1)C(=O)NC2=O 107%
COc1ccc(Cn2c(-c3ccc(Cl)cc3)c[n+]3ccccc23)cc1 101%
O=C(Nc1cccc2ccccc12)c1onc2c1CCCC2 94%
O=C(Nc1nnc(-c2ccccc2)o1)c1cc(-c2cccs2)nc2ccccc12 112%
O=C(O)CN1c2cccc3cccc(c23)S1(=O)=O 92.9%
Cc1cc(NC(=O)CN2C(=O)NC(CCc3ccccc3)C2=O)no1 (stereo not drawn) 92.5%
C=CCOc1ccc(Cl)cc1CNCCCN1CCOCC1 91.3%
COC(=O)N/N=C/c1cn(CCCOc2ccc(C)cc2)c2ccccc12 89.7%
Cc1ccc(N=Cc2c(O)cc(C)oc2=O)c(C)c1 100%
O=C(COC(=O)c1cccnc1Cl)NC12CC3CC(CC(C3)C1)C2 104%
CCOc1ccc(NC(=O)CN(C)C(=O)COc2cccc(CC)c2)cc1OCC 100%
O=C(Nc1ccc2ccccc2c1)/C(=C/c1cccc(Br)c1)NC(=O)c1ccco1 91%
Cc1ccc(NC(=O)Cn2c(=O)n(CCC(=O)NC3CCN(Cc4ccccc4)CC3)c(=O)c3ccccc32)cc1 94.3%
CCc1c(C)c2ccc(OC3CCCCC3=O)cc2oc1=O (stereo not drawn) 99.3%
O=C(CSc1ncn[nH]1)N/N=C/c1ccc(F)cc1 117%
CCCCCCSc1ccc([C@@H]2[C@@H]3C(=O)N(CC)C(=O)[C@@H]3[C@]3(C(=O)OC)CCCCN23)cc1OC 90.1%
CC(=O)Nc1ccc(S(=O)(=O)Nc2ccc(N3CCCCC3)cc2)cc1 105%
CC(C)c1ccc(NC2CCCN(C(=O)c3ccncc3)C2)cc1 (stereo not drawn) 93.3%
COc1ccc(/C=C(\C#N)c2c[nH]c3ccccc23)cc1 97.2%
CCCc1ccc(OCCNC(=O)c2ccco2)cc1 83.5%
COc1ccccc1N(CCOc1ccccc1)S(=O)(=O)c1ccccc1 103%
COc1ccccc1N1CCN(S(=O)(=O)c2ccc(Cl)cc2)CC1 110%
CCc1noc(C)c1C(=O)Nc1nc(-c2ccccc2)cs1 115%
Nn1c(Cc2cccc3ccccc23)nnc1SCC(=O)N1CC(=O)Nc2ccccc21 99.1%
Cc1ccc(C(=O)NNC(=O)C(C)Oc2ccc3ccccc3c2)o1 (stereo not drawn) 104%
Cc1cc(NC(=O)CCN2CCN(Cc3ccccc3)CC2)ccc1Br 83.3%
CC(C)c1ccc(NC(=O)C2CCCN(S(=O)(=O)c3cccnc3)C2)cc1 (stereo not drawn) 94.4%
CCc1ccc(N(CC(=O)NCc2cccnc2)S(=O)(=O)c2ccccc2)cc1 96.7%
COc1ccc2c(c1)O/C(=C\c1ccccc1O)C2=O 108%
CCOc1ccc(/C=N/NC(N)=S)cc1 109%
O=C(Nc1cccnc1Cl)c1cc(-c2cccc(Cl)c2)on1 98.9%
CC(NC(=O)COc1cccnc1[N+](=O)[O-])c1ccc(Cl)cc1Cl (stereo not drawn) 116%
O=C(CN1CCCSc2ccccc21)N1CCN(S(=O)(=O)c2cccc(F)c2)CC1 110%
C#CCOCCOCCOCCNc1nc(N2CCN(C(=O)CCCCCCCCCCNC(=O)Cn3cc(CCCCCN)nn3)CC2)nc(N2CCN(C(=O)CCCCCCCCCCNC(=O)[C@H](CO)n3cc(CCCSC)nn3)CC2)n1 118%
